Rows were chosen to be rich in hits. Some 1.9% of all compounds tested hit in one or more screens of this group.
Vif inh = HIV Vif self-association inhibitors, primary screen, imaging, HEK293T, single point | AID 602346, 2012 | HEK293T cells, Vif self-association by quenched fluorescence, 24 h | inhibition, % at 7.49 µM | 340,000 compounds, 0.35% hits; in the data active = inhibition above about 50%, passing the limit was not always enough; inconclusive = no clear call, values can overlap the other calls; inactive = below about 31%
GSIS activator = GLuc luminescence reporter in INS-1E cells, primary screen for activators of glucose-dependent secretion of insulin; INS-1E GLuc reporter insulin secretion, 2-3 h; activation, % at 16.6 µM; 370,000 compounds, 0.61% hits;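 active = lowest replicate activation of at least 40%, so every replicate reaches that level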;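 also: 0% = median of neutral control wells and 100% = median of IBMX positive control wells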
dFosB activator = activators of delta FosB homodimer, primary screen, biochemical, fluorescence polarization, TAMRA-CDK5 oligo, single point; 340,000 compounds, 0.99% hits; purified delta FosB; percent of positive-control signal above neutral wells; activation, % at 25 µM; Protein FosB (Mus musculus), P13346;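 active = mean activation above about 17%, with every replicate also reaching it, limit read from the data, passing the limit was not always enough; inconclusive = only one of the two conditions met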
Neddyl block = inhibitors of cullin neddylation, primary screen, biochemical, TR-FRET, uHTS, NAE and Ubc12; NEDD8-conjugating enzyme Ubc12 (Homo sapiens) + NEDD8-activating enzyme E1 regulatory …; inhibition, % at 25 µM; 360,000 compounds, 0.58% hits; in the data active = inhibition above about 36%
Target sequence (P61081 whole entry, looked up): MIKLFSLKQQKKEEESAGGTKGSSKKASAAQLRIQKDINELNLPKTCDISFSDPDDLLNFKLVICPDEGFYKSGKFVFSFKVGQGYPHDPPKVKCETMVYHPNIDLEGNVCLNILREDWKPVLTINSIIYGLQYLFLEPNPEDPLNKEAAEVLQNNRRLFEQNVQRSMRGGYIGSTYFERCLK
Target sequence (Q13564 whole entry, looked up): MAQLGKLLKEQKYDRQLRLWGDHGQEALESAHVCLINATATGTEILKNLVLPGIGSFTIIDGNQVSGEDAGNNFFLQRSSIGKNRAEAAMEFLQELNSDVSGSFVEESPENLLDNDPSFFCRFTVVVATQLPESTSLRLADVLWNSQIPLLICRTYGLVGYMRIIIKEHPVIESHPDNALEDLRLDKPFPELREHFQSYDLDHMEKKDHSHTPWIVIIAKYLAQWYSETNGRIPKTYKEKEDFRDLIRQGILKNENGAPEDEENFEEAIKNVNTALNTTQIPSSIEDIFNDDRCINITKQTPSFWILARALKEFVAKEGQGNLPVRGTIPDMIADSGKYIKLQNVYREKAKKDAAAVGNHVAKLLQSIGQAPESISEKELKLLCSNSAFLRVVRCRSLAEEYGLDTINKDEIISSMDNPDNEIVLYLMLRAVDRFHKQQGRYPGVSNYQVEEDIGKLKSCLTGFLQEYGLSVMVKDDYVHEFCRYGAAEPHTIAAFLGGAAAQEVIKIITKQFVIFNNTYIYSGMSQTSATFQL
Bfl-1 A1 inh = caspase 3/7 activation in MEF A1-2A-BIM cells, primary screen, A1 inhibitor project, cell-based, luminescence, HTS. Caspase-Glo 3/7 luminescence, 3 h; percent of clofoctol response, vehicle zero. caspase activation, % (concentration not given with the values). 330,000 compounds, 0.066% hits. AID 2462, 2010;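 active = over half of replicate activation scores above 10%, or exactly half above 10 with the replicate mean above 10; inconclusive = replicate mean below 10 yet half the replicates above 10; inactive = over half of replicates below 10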
Active calls of the source: *; u = inconclusive; x = no result given.

SMILES	Vif inh	GSIS activator	dFosB activator	Neddyl block	Bfl-1 A1 inh
O=C(Nc1ccccc1)C(=O)Nc1cccnc1	4.6	x	2.8	-3.2	-7.0
Cc1cnc(NC(=O)c2cc3c(C)nn(-c4ccccc4)c3s2)s1	52.8*	35.7	8.9	28.6	0.3
c1cncc(-c2ccc(C3[C@@H]4CN(Cc5nccs5)C[C@H]3N4)cc2)c1 (stereo partly specified)	x	3.3	x	x	x
CN1CCN(C(=O)C[C@@H]2C[C@H]3c4cc(NC(=O)c5ccc6c(c5)OCO6)ccc4O[C@H]3[C@@H](CO)O2)CC1	x	12.5	x	x	x
CCOC(=O)Nc1ccc2c(c1)ncn2C1CCCCC1	81.6*	x	-4.0	8.7	0.3
CCCCCc1cc(=O)oc2c(C(CCN3CCCCC3)c3cc(OC)c(OC)c(OC)c3)c(OC)cc(OC)c12 (stereo unspecified)	-9.5	58.9*	-0.5	5.0	1.1
COc1ccc(/C(C)=N/NC(=O)c2cccc(S(=O)(=O)N3CCCC3)c2)c(O)c1	-0.3	9.1	-1.5	48.5*	1.1
COc1ccc([C@H]2CC(=O)C=C(c3cc4ccccc4s3)C2)cc1	50.6*	-2.1	-2.2	-29.5	0.2
COC(=O)C1=C(C)N(Cc2ccc(C(F)(F)F)cc2)C(=NCc2ccccc2C(F)(F)F)NC1c1ccccc1 (stereo unspecified)	x	28.8	x	x	x
Cc1noc(C)c1NC(=O)N(C)C[C@@H]1Oc2ccc(NC(=O)Nc3ccc(C(F)(F)F)cc3)cc2CC(=O)N([C@@H](C)CO)C[C@@H]1C	x	10.4	x	x	x
CCOC(=O)C(C)Oc1cccc2c(=O)n(CC(=O)NCc3ccc(F)cc3)ccc12 (stereo unspecified)	-1.6	42.0*	-3.1	17.5	1.5
COc1ccccc1NC(=O)Cn1cnc2sc(C(=O)Nc3cc(OC)c(OC)c(OC)c3)c(C)c2c1=O	-5.3	-1.6	9.1	-11.7	-0.4
Cc1cc(Br)cn2c(Cc3cccc(F)c3)c(-c3ccco3)nc12	x	65.5*	x	x	x
Cc1ccc(S(=O)(=O)SCCCSS(=O)(=O)c2ccc(C)cc2)cc1	5.0	188.9*	-2.6	-0.6	x
Cc1ccc(C(=O)c2sc(Nc3ccccc3)c(C#N)c2N)cc1	-5.0	42.7*	-8.5	29.3	0.7
O=C(NCCC1=CCCCC1)c1ccc(Cl)cc1	x	x	x	x	-4.4
Cc1cc(C(=O)Nc2c(F)c(F)c(F)c(F)c2F)n(-c2ccccc2)n1	72.9*	4.8	-1.1	7.2	0.5
Cc1ccc2ncccc2c1	-4.3	-13.9	4.6	-3.9	-0.2
Cn1c2ccccc2c2cc(/C=N/NC(=O)c3cc(O)cc(O)c3)ccc21	3.7	3.2	-5.0	x	2.7
CCCCCc1ccc(OCCCC[n+]2cccc(C)c2)c(CCCCC)c1	-14.4	174.1*	0.8	-6.4	0.1
Cc1ccc2nc(N3CCN(C(=O)CCC(=O)O)CC3)nc(-c3ccccc3)c2c1	-9.8	4.8	-2.1	x	-0.4
CC(=O)c1cccc(NC(=O)CC2Oc3ccc(C)cc3NC2=O)c1 (stereo unspecified)	-5.4	11.8	11.6	7.7	0.4
O=C1c2ccccc2C(=O)N1CCC(c1ccc(F)cc1)c1ccco1 (stereo unspecified)	0.2	42.7*	-8.1	-11.4	1.0
O=C(C1CCCCC1)N1CC2(C1)[C@H](c1ccccc1)[C@H](CO)N2C(=O)NC1CCCC1	x	15.7	x	x	x
COc1ccc(-c2ccc(=O)n(CC(=O)Nc3cccc(O)c3)n2)cc1OC	9.0	117.1*	4.8	-9.1	0.8
SMILES	Vif inh	GSIS activator	dFosB activator	Neddyl block	Bfl-1 A1 inh
COc1ccc(S(=O)(=O)N(C)C[C@@H]2OCCCC[C@H](C)Oc3ccc(NC(=O)Nc4ccc5c(c4)OCO5)cc3C(=O)N([C@H](C)CO)C[C@@H]2C)cc1	x	4.3	x	x	x
COCCN(C(=O)COC(=O)/C=C/c1cccs1)c1c(N)n(Cc2ccccc2)c(=O)[nH]c1=O	0.3	25.1	13.3	2.6	-0.3
Cc1nc2c(n1O)CCC/C2=N\O	2.7	x	-1.5	-3.5	-0.3
O=C(Nc1cc(Cl)cc(Cl)c1)C(c1ccccc1)N1CCCCC1 (stereo unspecified)	10.4	x	0.2	13.1	0.0
O=C(COC(=O)c1ccc(Cl)c(S(=O)(=O)NCc2ccccc2)c1)NC1CC1	77.1*	-1.5	-5.7	5.4	-0.3
O=C(COC(=O)[C@H](Cc1ccccc1)NC(=O)c1cccs1)Nc1c(Cl)cccc1Cl	-2.1	-27.9	-9.7	2.0	0.8
O=C(Nc1cc(F)ccc1F)N1CC(=O)N2[C@H](C1)[C@@H](c1ccc(-c3ccccc3)cc1)[C@@H]2CO	x	-14.7	x	x	x
Cc1cc(C(=O)N/N=C/c2c(C)[nH]c3ccccc23)n[nH]1	-2.0	-4.5	-7.8	0.9	0.0
C[C@H]1CN([C@@H](C)CO)S(=O)(=O)c2ccc(/C=C/c3ccccc3)cc2O[C@@H]1CN(C)C(=O)NC1CCCC1	x	-15.1	x	x	x
CN(C)c1nc(NCc2ccccc2)nc(Oc2ccc(=O)[nH]n2)n1	8.2	x	1.2	-5.7	2.4
Cc1cc(Nc2cc(C(=O)O)ccc2C)n2ncnc2n1	-2.7	0.6	3.3	7.6	1.0
CN(CC(=O)O/N=C(\N)c1ccc([N+](=O)[O-])cc1)S(=O)(=O)c1ccc2ccccc2c1	58.9*	-31.6	-1.7	-22.9	-0.2
COC(=O)C[C@H]1CC[C@H]2[C@@H](COc3ccc(NS(=O)(=O)c4ccccc4F)cc3C(=O)N2C)O1	x	7.2	x	x	x
O=P(O)(O)c1cc(-c2ccccc2)oc1-c1ccccc1	-0.6	x	-0.8	46.0*	0.4
O=[N+]([O-])c1ccc(S(=O)(=O)c2ccccc2)nc1	-4.1	76.6*	4.0	-8.2	-1.7
C[C@@H]1CN([C@H](C)CO)C(=O)c2cc(NC(=O)Nc3ccccc3)ccc2O[C@@H]1CN(C)C(=O)NC1CCCCC1	x	-5.7	x	x	x
CCN=C1S/C(=C\c2ccc(O)c(OCC)c2)C(=O)N1CC	-4.1	56.9*	-10.2	4.5	0.0
COc1ccc2cc3cc(C(=O)N4CCCCCC4)oc3nc2c1	-4.2	x	-41.6	63.0*	-13.8
Nc1nc(NCCCN2CCOCC2)nc(Nc2ccc(F)cc2)c1[N+](=O)[O-]	-2.9	18.4	30.8*	-24.8	-0.4
CCCn1c(SCC(=O)NCc2ccc(OC)cc2)n[nH]c1=O	16.3	-0.6	-4.0	5.8	0.4
COc1ccc(CCNS(=O)(=O)c2cnc(Cl)c(Br)c2)cc1OC	2.0	19.5	2.3	-4.5	0.8
Cc1cc(C)c(CSc2nnnn2-c2ccc(C(=O)O)cc2)c(C)c1	-10.7	88.7*	-1.4	6.9	-0.2
CCOC(=O)C1=C(C)N=c2s/c(=C/c3ccc(OCC(=O)O)c(OC)c3)c(=O)n2C1c1ccc(Cl)cc1 (stereo unspecified)	-8.6	-5.4	-6.1	65.3*	0.7
